Reference: PubChem BioAssay (EPA / NIEHS)
Activity calls are given as the source filed them. How the source made its calls: active means hit-call score of the fitted dose curve at least 0.9, where 1 is the maximum; inactive means score below 0.9.

Test: CCTE_Harrill_HTTr_Viability_MCF7: CCTE's 6-hour Cell Viability Assessment for the High-Throughput Transcriptomics (HTTr) Platform, in MCF-7 cells cultured in DMEM + 10% fetal bovine serum, Harrill Lab (AID 2284010)
Source text: This is a cell-based assay that evaluates cell viability using high content imaging to evaluate membrane integrity using propidium iodide dye exclusion in a 384 well format.One of seven assay components measured from the CCTE_Harrill_HTTr_Viability assay. This was part of a full screening experiment. This is a cell-based assay that evaluates cell viability in MCF-7 cells cultured in DMEM + 10% fetal bovine serum. High content imaging is used to evaluate membrane integrity using propidium iodide dye exclusion. Measurements are taken at 6 hours after chemical dosing in 384-well format.The assay component endpoint CCTE_Harrill_HTTr_Viability_MCF7 was analyzed with bidirectional fitting relation to DMSO as the negative control and baseline of activity. Using a type of viability reporter, gain-of-signal activity can be used to evaluate membrane integrity using propidium iodide dye exclusion to understand changes in cytotoxicity. To generalize the intended target to other relatable targets, this assay endpoint is annotated to cell cycle, where the subfamily is cytotoxicity.
Chemicals were tested in MCF7 cells in an eight point dilution series with a six hour exposure duration.

Row | Compound | outcome
1 | CC(Oc1ccc(Cl)cc1Cl)C(=O)O (stereo not given) | inactive
2 | CCCCNC(=O)n1c(NC(=O)OC)nc2ccccc21 | inactive
3 | COP(=S)(OC)Oc1nc(Cl)c(Cl)cc1Cl | inactive
4 | COc1ccc(C(c2ccc(OC)cc2)C(Cl)(Cl)Cl)cc1 | inactive
5 | CC1=C(C(=O)Nc2ccccc2)SCCO1 | inactive
6 | COC(=O)c1ccccc1C(=O)OC | inactive
7 | CON(C)C(=O)Nc1ccc(Cl)c(Cl)c1 | inactive
8 | O=C(O)c1nc(Cl)ccc1Cl | inactive
9 | CCCC1COC(Cn2cncn2)(c2ccc(Cl)cc2Cl)O1 (stereo not given) | inactive
10 | N#CC(CCc1ccc(Cl)cc1)(Cn1cncn1)c1ccccc1 (stereo not given) | inactive
11 | CC(C)C1(C)N=C(c2nc3ccccc3cc2C(=O)O)NC1=O (stereo not given) | inactive
12 | CC1COC(Cn2cncn2)(c2ccc(Oc3ccc(Cl)cc3)cc2Cl)O1 (stereo not given) | inactive
13 | CCOP(=S)(OCC)SCn1c(=O)oc2cc(Cl)ccc21 | inactive
14 | C=CCC1=C(C)[C@@H](OC(=O)[C@@H]2[C@@H](C=C(C)C)C2(C)C)CC1=O | inactive
15 | CCCCOC(=O)c1ccccc1C(=O)OCCCC | inactive
16 | CCCN(CCC)c1c([N+](=O)[O-])cc(S(N)(=O)=O)cc1[N+](=O)[O-] | inactive
17 | CCc1nn(C)c(C(=O)NCc2ccc(C(C)(C)C)cc2)c1Cl | inactive
18 | C=CC1(C)OC(=O)N(c2cc(Cl)cc(Cl)c2)C1=O (stereo not given) | inactive
19 | C#CCOS(=O)OC1CCCCC1Oc1ccc(C(C)(C)C)cc1 (stereo not given) | inactive
20 | CC(C)(C)c1ccc(CSc2cnn(C(C)(C)C)c(=O)c2Cl)cc1 | inactive

Row | Compound | outcome
21 | CCCCNC(=O)OCC#CI | inactive
22 | CNC(=S)S | inactive
23 | CNC(=O)ON=CC(C)(C)SC | inactive
24 | Cc1c(F)c(F)c(COC(=O)C2C(/C=C(\Cl)C(F)(F)F)C2(C)C)c(F)c1F (stereo not given) | inactive
25 | N#Cc1cc(Br)c(O)c(Br)c1 | inactive
26 | CCOC(=O)CC(SP(=S)(OC)OC)C(=O)OCC (stereo not given) | inactive
27 | O=C(Nc1ccccc1)Nc1ccnc(Cl)c1 | inactive
28 | CS/C(C)=N/OC(=O)N(C)SN(C)C(=O)O/N=C(\C)SC | inactive
29 | N#Cc1nn(-c2c(Cl)cc(C(F)(F)F)cc2Cl)c(N)c1S(=O)C(F)(F)F (stereo not given) | inactive
30 | COc1nc(NC(C)C)nc(NC(C)C)n1 | inactive
31 | Fc1ccc(Oc2ccnc3cc(Cl)cc(Cl)c23)cc1 | inactive
32 | CCNc1nc(Cl)nc(NCC)n1 | inactive
33 | O=C(O)COc1nc(Cl)c(Cl)cc1Cl | inactive
34 | COc1cnc(OC)n2nc(NS(=O)(=O)c3c(OCC(F)F)cccc3C(F)(F)F)nc12 | inactive
35 | OC(c1ccc(Cl)cc1)(c1cncnc1)c1ccccc1Cl (stereo not given) | inactive
36 | Cc1ccc(-c2c(Cl)nc(C#N)n2S(=O)(=O)N(C)C)cc1 | inactive
37 | CN(C)C(=S)SSC(=S)N(C)C | inactive
38 | CCOc1cc(Oc2ccc(C(F)(F)F)cc2Cl)ccc1[N+](=O)[O-] | inactive
39 | COC(=O)C=C(C)OP(=O)(OC)OC | inactive
40 | CC(C)Oc1cc(-n2nc(C(C)(C)C)oc2=O)c(Cl)cc1Cl | inactive
